Assay results published in PubChem BioAssay AID595 (National Center for Advancing Translational Sciences (NCATS), 2007).
The whole screen tested about 71,000 compounds, of which about 310 (0.44%) were called active. Roughly 5% stayed inconclusive and do not appear here. The full list was thinned out, with actives kept by preference. Unmarked numbers belong to inactive results. Calls follow the shape of the dose curve; as a rule, active = well fitted curve in either direction with a large enough effect; inconclusive = small, poorly fitted or top-dose-only effect, or another doubt; inactive = flat fitted curve, though single readings scatter.

test system: Hsp90 C-terminal peptide / TPR2A (Hop) interaction, human; assay: qHTS Assay for Disrupters of an Hsp90 Co-Chaperone Interaction; settings: AlphaScreen TPR2A-His6 binding biotin-Hsp90 C-terminal peptide; series mostly up to 57 µM; activity change, negative = inhibition: at the top concentration
Excerpt: NIH Chemical Genomics Center [NCGC]
NIH Molecular Libraries Screening Centers Network [MLSCN]
Hsp90 (heat shock protein 90) is the essential molecular chaperone and it accounts for 1-2% of all cytosolic proteins and is critical for the activity of diverse cellular proteins that are involved in a variety of cellular processes, including development, cell cycle, and steroid hormone signaling. Its client proteins include signaling kinases such as IGF1R, Akt, v-Src, Raf-1; regulators of cell survival such as Bcr-Abl; and transcription factors such as mutated p53, estrogen and progesterone receptors. Hsp90 has emerged as an important target for cancer treatment due to its essential role in maintaining transformation and regulating the function of oncogenic signaling proteins.
The in vivo function of Hsp90 is regulated by the binding and hydrolysis of ATP at its N-terminal. Geldanamycin binds to ATP site and inhibit Hsp90 function. Geldanamycin and its analogues are under clinical trials in cancer patients.
This domain contains the binding site for tetratricopeptide repeat (TPR) domains on HOP (Hsp Organizing Protein). TPR is a structural motif used by a significant number of cochaperones by which the in vivo function of Hsp90 is regulated. TPR2A on HOP binds specifically to MEEVD motif of the C-terminal of Hsp90.
A homogeneous AlphaScreen is developed to assess the interaction between TPR2A and MEEVD motif of the C-terminal of Hsp90 by using the isolated TPR2A domain and a synthesized 20mer Hsp90 C terminal peptide. AlphaScreen is two bead-based proximity-dependent chemical energy transfer luminescent assay platform. TPR2A-His-6 and biotinylated Hsp90 C terminal peptide will bring streptavidin donor beads and nickel chelate acceptor beads to a proximity range (less than 200 nm), and subsequently lead a chemical luminescent reaction upon exciting donor beads with 680 nm laser. Inhibition of TPR2A and MEEVD motif interaction by small molecules could attenuate or abolish this chemical luminescent reaction.
Counter screening: Biotinylated-His-6 (PerkinElmer) can be utilized as a counter screen, as it serves as a linker to bring streptavidin beads and nickel chelate beads together. The counter screen can exclude alpha screen platform false positives due to small molecules being metal chelators, biotin analogues and imidazole analogues, or due to interfering with oxygen release from donor beads. Such an assay should be utilized to qualify any activity observed in this screen.
NCGC Assay Protocol Summary:
The assay was performed on 1536-well white plate (untreated solid bottom). Liquids were dispensed by 1536-well plate washer (Kalypsys, San Diego, CA). Plates were read on EnVision (PerkinElmer, Boston, MA).TPR2A-His6 was produced using a bacteria expression system and purified using a well developed method (Ghosh et al., 2000). Hsp90 C terminal 20-mer peptide with or without an N-terminal biotin group are synthesized using automated solid phase synthesis by the Yale Keck facility. The composition of assay buffer was (in mM) 25 HEPES, 100 KCl, 2 MgCl2 and 2 DTT; 0.1% BSA and 0.01% Tween-20. TPR2A-His6 binding to biotin-Hsp90 will bring streptavidin donor beads and nickel chelate acceptor beads (PerkinElmer) together and can be measured by Alpha reading by EnVision (PerkinElmer). Free Hsp90 blocks biotin-Hsp90 binding to TPR2 and serves as a positive control in the current asssay.
The assay was performed at room temperature. All compounds were screened as titrations from […] to 46 uM final concentration. The assay was performed in 1536-well format plates (untreated white solid bottom, Corning Inc.) as follows:
Sequence,Parameter,Value,Description
1,Reagent,3 uL TPR2A-His6,Final concentration was 5nM
2,Compound,23 nL,Final titration was from 0.7 nM to 46 uM
3,Time,15 minutes,Room temperature
4,Reagent,1 uL biotin-Hsp90,With and without free Hsp90. Final concentration was 10 nM for biotin-Hsp90 and 10uM for free Hsp90.
5,Time,1 hour,Room temperature
[…]
% is scaled to controls: 0 for no effect and ±100 for the full control effect; potency is read from the fitted curve at half-maximal effect.

Structure (SMILES) | activity change, negative = inhibition | Potency
N#C/C(=C\c1ccc(O)c(O)c1)C(=O)NCc1ccccc1 | -10.1% | 
COc1ccccc1CNc1ncncc1-c1cccc(NS(C)(=O)=O)c1 | inactive | 
COC(=O)C(CC(=O)Nc1cc(C)ccc1C)Nc1ccccc1OC (configuration not stated) | -6.74% | 
COc1cccc(N(CC(=O)Nc2cccc(F)c2)S(C)(=O)=O)c1 | -1.99% | 
COc1ccc(C(=O)Nc2c(N)nc(SCC(=O)N3CCC(C)CC3)[nH]c2=O)cc1OC | -3.46% | 
O=C(c1ccco1)N1CCC2(CC1)CCN(c1ncccn1)CC2 | 0.252% | 
Cc1n[nH]c(C)c1S(=O)(=O)N1CCCC(C(=O)NCC2COc3ccccc3O2)C1 (configuration not stated) | -0.626% | 
S=c1[nH]nc(SCc2ccccc2Cl)c2[nH]cnc12 | -1.97% [at 11 µM] | 
CCOC(=O)CNC(=O)CSc1nnc(-c2cccc(OC)c2)n1CC | 0.037% | 
OCCCNCc1ccccn1 | -9.89% [at 11 µM] | 
CCCCNc1nc(C)nc2c1nc(-c1ccccc1)n2CCCCN(CC)CC | -3.31% | 
COc1ccc2[nH]cc(CCNc3ncnc4ccc(-c5ccccc5CN(C)C)cc34)c2c1 | -21.4% | 
CCCc1cc(=O)[nH]c(SCC(=O)OCc2ccccc2)n1 | -3.02% | 
COc1cccc(-n2c(SCC(=O)NC3CCCCC3)nc3n[nH]c(C)c3c2=N)c1 | -1.24% | 
Cc1ccc2[nH]c(=O)c(-c3nc4c(C)cccn4c3NCc3ccco3)cc2c1 | -10.2% | 
O=C(O)c1ccc(COCC(F)(F)F)cc1 | -3.8% | 
CCCn1c(=O)c2[nH]c(-c3ccc(OCC(=O)NCCN)cc3)nc2n(CCC)c1=O | inactive | 
Cc1ccnc(NC(=O)c2ccc(NC(=O)c3ccco3)cc2)c1 | -4.27% | 
Cc1c(O)c(Br)c(C)c(O)c1Br (tested in a mixture with another compound) | -3.86% [at 11 µM] | 
CCOC(=O)C(CCOc1cccc(CC)c1)C(=O)OCC |  | 25.1 µM [activator] (active)
CC(C)NC(=O)N1CC[C@@]2(CCCN(C(=O)c3ccco3)C2)C1 | 1.72% | 
c1ccc(CNc2ncncc2-c2cccnc2)cc1 | -8.1% | 
N=C(CC(=O)Nc1ccccn1)c1ccccc1 | -0.76% [at 11 µM] | 
C=CCNC(=O)CCCOc1cccc(C)c1 | -6.77% [at 11 µM] | 

Structure (SMILES) | activity change, negative = inhibition | Potency
COc1cccc(Cn2c(=O)c(-c3ccccc3)nc3cnc(OC)nc32)c1 | -0.069% | 
COc1cc(C2C(C#N)=C(N)Oc3n[nH]c(-c4ccccn4)c32)cc(OC)c1OC (configuration not stated) |  | 25.1 µM (active)
CCn1c(=N)c(C(=O)NCCCOC)cc2c(=O)n3cccc(C)c3nc21 | -6.79% | 
CC(NC(=O)c1ccco1)C(=O)Nc1nc(-c2ccccn2)cs1 (configuration not stated) |  | 10 µM (active)
Cn1cccc1C(=O)N1CCC[C@@]2(CCN(Cc3nccs3)C2)C1 | -5.4% | 
COC(=O)[C@@]1(Cc2ccccc2)[C@H]2c3cc(C(=O)N(C)C)n(CCSCCO)c3C[C@H]2CN1C(=O)c1ccccc1 | -2.28% | 
CCCOC(=O)Nc1ccccc1C(N)=O | -3.39% | 
COc1cccc(N2C(=O)C3CCCN3C2c2ccc(F)cc2)c1 (configuration not stated) | -1.72% | 
CCOC(=O)c1c(NC(=O)CSc2nnc(Cc3csc(N)n3)n2C)sc(C)c1C |  | 25.1 µM (active)
COc1ccc(-c2nc3cnc(OC)nc3n(Cc3ccc(F)cc3)c2=O)cc1 | -3.6% | 
CC(C)[C@@H](CC(=O)N[C@@H]1CCNC[C@H]1C(=O)N[C@H](CC(=O)N[C@@H](CCC(=O)O)CC(=O)O)Cc1ccccc1)NC(=O)C[C@H](CO)NC(=O)[C@@H]1CNCC[C@H]1N | -13.9% | 
COc1ccc2oc(=O)c(C(=O)N3CCN(c4ccccc4F)CC3)cc2c1 | -5.42% | 
COCCn1c(=O)c(-c2cccs2)nc2cncnc21 | -3.38% | 
O=c1cc(-c2ccc(O)c(O)c2)oc2cccc(O)c12 | -19.6% | 
CCOC(=O)c1[nH]cnc1C(=O)NC1CCCCC1 | -5.53% | 
CC(C)NC(=O)N1CCCC2(CCN(C(=O)c3cccn3C)CC2)C1 | inactive | 
CC[C@@H]1Cc2cc(O)ccc2C2=C1c1ccc(O)cc1C[C@H]2CC | -24.7% | 
Oc1ccc(O)c2c(O)cccc12 | -23.2% | 
O=C(c1cccnc1NCc1ccccc1)N1CCOCC1 | -6.22% | 
COc1ccccc1CNc1nc(-c2c(C)noc2C)nc2ccccc12 | 6.78% | 
c1cncc(CNc2ccnc(-c3ccc4c(c3)OCO4)n2)c1 | -6.94% | 
CC1=C(C(=O)OCc2ccccc2)C(c2ccc(C(F)(F)F)cc2)NC(=O)N1CCCCCC(=O)O (configuration not stated) | 0.276% | 
O=C(Nc1c2c(nn1-c1ccc(F)cc1)CS(=O)C2)C12CC3CC(CC(C3)C1)C2 (configuration not stated) | -1.88% | 
